Assay outcomes (PubChem BioAssay)
In the library only some 19% were active in any assay of this set; here they are far more common.
DT40 TDP1 no CPT = qHTS for Inhibitors of human tyrosyl-DNA phosphodiesterase 1 (TDP1): qHTS in cells in absence of CPT. DT40 Tdp1-/- hTDP1 cells, no CPT, ATP luminescence, 48 h. Potency, µM (series often up to 46.2 µM), hits mostly inhibitors. actives 15% (n = 420,000). AID 686978, 2013; note: nearly all actives have a fitted effect of over 55% in size
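Luminescent ATP content (CellTiter-Glo) served as the growth readout. Knockout chicken DT40 cells expressing human TDP1 were exposed to compounds without camptothecin for a minimum 48 hr at 37 °C.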
KB-3-1 cytotox = KB-3-1 parental cell cytotoxicity; AID 1347075; Potency, µM (doses to about 46.1 µM), hits mostly cytotoxic; actives 1.4% (n = 400,000); KB-3-1 viability, CellTiter-Glo ATP luminescence, 72 h; note: nearly all actives have a fitted effect of over 60% in size
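72 h, 37 °C compound treatment of KB-3-1 parental cells; CellTiter-Glo added, 10 min, luminescence read. Data corrected against DMSO-only plates and normalized before curve fitting.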
KB-V1 MDR tox = kills drug-selected multidrug resistant KB-V1 cells | KB-V1 MDR cells viability, CellTiter-Glo, 72 h | Potency, µM (highest dose often 46.1 µM), actives largely listed as cytotoxic | actives 3.4% (n = 400,000) | AID 1347076; note: nearly all actives have a fitted effect of over 60% in size
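Cells of the MDR subline KB-V1 are plated, dosed with compound at multiple concentrations, and incubated 72 h at 37 degrees C; CellTiter-Glo is then added and luminescence read after 10 min.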
HT1080-NT tox = kills 2HG-producing HT-1080-NT fibrosarcoma cells; HT-1080-NT fibrosarcoma viability, CellTiter-Glo ATP luminescence, 48 h; Potency, µM (top dose mostly 46.1 µM), actives largely listed as cytotoxic; actives 1.6% (n = 360,000); AID 686970;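 note: NT is the 2HG producing partner of a matched IDH1 knockdown line; nearly all actives have a fitted effect of over 55% in size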
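Toxicity toward the 2HG-producing NT line was scored as %Activity, normalised to DMSO and no-cell wells, from CellTiter-Glo luminescence after 48 hours' treatment.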
HT1080 IDH1KD tx = toxicity to HT-1080 IDH1 knockdown cells (counter line); HT-1080 IDH1 knockdown viability, ATP luminescence, 48 h; actives 2% (n = 360,000); Potency, µM (doses to about 46.1 µM), most hits filed as cytotoxic; AID 686971
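Using the IDH1-knockdown HT-1080 line run in the same batch and compound series as the NT line, viability after 48 h at 37 °C was determined by CellTiter-Glo luminescence and expressed as % activity.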
TDP1 cell CPT = DT40-hTDP1 cell growth loss with CPT; Potency, µM (series often up to 46.2 µM), usual class: inhibitors; actives 12% (n = 420,000); chicken DT40 Tdp1-/-;hTDP1 cells + 20 nM CPT, ATP luminescence, 48 h; note: nearly all actives have a fitted effect of over 55% in size
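Chicken DT40 Tdp1-/- cells complemented with human TDP1, 400 cells/well, exposed to compounds plus 20 nM camptothecin for at least 48 h at 37 C; viability read as ATP content by CellTiter-Glo luminescence.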
Hits are given with their value; 0 = inactive; ? = inconclusive; - = not tested or not shown; [ ] = remark or other dose. Calls come from the whole dose curve; as a rule, active = well fitted curve in the direction sought with a large enough effect; inconclusive = small, poorly fitted or top-dose-only effect, or another doubt; inactive = no such curve, though single readings can be large; an effect the other way counts as inactive or inconclusive.

SMILES | DT40 TDP1 no CPT | KB-3-1 cytotox | KB-V1 MDR tox | HT1080-NT tox | HT1080 IDH1KD tx | TDP1 cell CPT
Cc1cccc(NC(=O)CSc2nc3ccccc3nc2N2CCCCC2)c1 | ? | ? | ? | 0 | 0 | 29µM
COc1ccc(C2CC(c3ccc(Br)cc3)=NN2C(=O)CSC2=NCCS2)cc1 (configuration not stated) | 16.4µM | ? | ? | ? | ? | 16.4µM
Cn1c(CSc2ccccc2)c(C#N)c2ccccc21 | 0 | 0 | 16.4µM | 0 | 0 | 0
CCN(CC)S(=O)(=O)c1ccc2nc(NC(=O)c3cccs3)sc2c1 | ? | 0 | 0 | 0 | ? | ?
COCCN1CCC(CNCc2cn(-c3cc(C)ccc3C)nc2-c2ccccc2)C1 (configuration not stated) | 6.51µM | 0 | 0 | 25.9µM | ? | ?
CNc1n[nH]c(-c2ccccc2)n1 | 0 | 0 | 0 | 0 | 0 | 0
COc1cccc(C2=CC(=O)C(C(C)(C)C)N2C(C)(C)C)c1 (configuration not stated) | 21µM | 0 | 0 | 0 | 0 | ?
O=C(/C=C/c1ccccc1)CC(=O)c1ccccc1 | ? | ? | 0 | 0 | 0 | ?
Cc1ccc(Cn2cc(CCC(=O)NCc3ccccc3F)c3ccccc32)cc1 | 0 | - | - | - | - | 0
COc1cc(CNC(=O)c2cnc3c(-c4cccc(C)c4)c(C)nn3c2C)cc(OC)c1OC | 16.4µM | 0 | ? | - | - | 11.6µM
Cc1ccc(S(=O)(=O)N2CCN(c3nc(CN4CCCC4)nc4sc(C)c(C)c34)CC2)cc1 | ? | 0 | 0 | 0 | 0 | ?
N#C/C(=C\c1ccc[nH]1)C(=O)Nc1ccccc1F | 0 | 0 | 0 | 0 | 0 | 0
O=C(Nc1ccc2ccccc2c1)Nc1nnc(-c2ccccn2)s1 | - | ? | 0 | - | - | -
Cc1ccc(/C=N/N=C/c2ccc(C)s2)s1 | ? | 0 | ? | 0 | 0 | ?
CCC(C)Nc1nc(N)c([N+](=O)[O-])c(N2CCCCCC2)n1 (configuration not stated) | 2.6µM | 0 | 0 | 0 | 0 | ?
O=C(c1ccc(Sc2ccccc2)c([N+](=O)[O-])c1)N1CCOCC1 | ? | 0 | 0 | 0 | 0 | 0
COc1ccccc1CNC(=O)c1cnc2c(-c3ccccc3)c(C)nn2c1C | ? | 0 | 0 | - | - | ?
COc1cccc(NC(=O)Cn2c(=O)n(CCC(=O)NCc3ccccc3OC)c(=O)c3ccccc32)c1 | ? | 0 | 0 | - | - | 25.9µM
O=C(CCC1CCCCC1=O)c1ccccc1 (configuration not stated) | 0 | 0 | 0 | 0 | 0 | 0
CC(Sc1nc(C(C)(C)C)cc(-c2ccccc2)c1C#N)C(=O)Nc1ccccc1 (configuration not stated) | 29µM | 0 | 0 | 0 | 0 | ?
Cc1cc(C)nc(-n2nc(C)c3c2NC(=O)CC3c2cc(F)ccc2F)n1 (configuration not stated) | 23µM | 0 | 0 | - | - | ?
CC(C)(C)NS(=O)(=O)c1ccc(/C=C/C(=O)O)cc1 | 0 | 0 | 0 | 0 | 0 | 0
Cc1c(NC(=O)C(C)OC(=O)c2ccc([N+](=O)[O-])cc2Cl)c(=O)n(-c2ccccc2)n1C (configuration not stated) | 0 | 0 | 0 | 0 | 0 | 0
COc1cc(C(=O)NC2(C(F)(F)F)NC(=O)N(CCCc3ccccc3)C2=O)cc(OC)c1OC (configuration not stated) | ? | 0 | 0 | 0 | 0 | ?
CCN(CC(=O)NC(C)C)C(=O)C(CCSC)NC(=O)c1cccc(C)c1 (configuration not stated) | 0 | 0 | 23.1µM | 0 | 0 | 0
SMILES | DT40 TDP1 no CPT | KB-3-1 cytotox | KB-V1 MDR tox | HT1080-NT tox | HT1080 IDH1KD tx | TDP1 cell CPT
O=[N+]([O-])c1ccc(C2CC(c3ccccc3)=Nc3ccccc3S2)cc1 (configuration not stated) | 21µM | 0 | 0 | 0 | 0 | ?
O=C(CSc1nc(-c2ccco2)cc(C(F)(F)F)n1)Nc1ccc2c(c1)CCC2 | ? | 0 | ? | 0 | ? | ?
COc1ccc(OC)c(CCNC(=O)c2ccc3[nH]c(C)c(C)c3c2)c1 | 20.6µM | 0 | 0 | - | - | ?
COC(=O)C[C@@H]1C=C[C@H](NC(=O)Nc2ccc(F)cc2)[C@@H](CO)O1 | 0 | 0 | 0 | 0 | ? | 0
Cc1ccc(C)c(SCC(=O)Nc2ccc(C)c(S(=O)(=O)N3CCOCC3)c2)c1 | 13µM | ? | ? | 0 | 0 | 23.1µM
O=C(c1cccs1)N1CCCc2cc(NS(=O)(=O)c3ccc(F)cc3)ccc21 | 0 | 0 | 0 | - | - | 21µM
CCOc1ccc(S(=O)(=O)NCc2ccccn2)c(C)c1C | 0 | 0 | ? | 0 | 0 | 23.1µM
O=[N+]([O-])c1cc(C(F)(F)F)ccc1N1CCC(O)CC1 | 0 | 0 | 0 | 0 | 0 | 0
CC(c1ccon1)N(C)C(=O)c1cnn(-c2ncc3c(n2)-c2ccccc2CC3)c1C1CC1 (configuration not stated) | 16µM | - | - | - | - | 0[9.04 µM]
O=S(=O)(c1ccc(F)c(F)c1)N1CCCCCCC1 | ? | 0 | 0 | 0 | 0 | 0
Cc1ccc(NC(=O)NCc2cccn2Cc2ccccc2)c(C)c1 | 0 | 0 | 0 | - | - | 0
COc1ccc(S(=O)(=O)N2CCOCC2)cc1NC(=O)/C=C/c1ccccc1 | 0 | 0 | 0 | 0 | 0 | 0
CCOC(=O)c1cccc(NC(=O)N2CC(CC)Sc3ccccc32)c1 (configuration not stated) | ? | 0 | 0 | - | - | ?
Cc1ccccc1NC(=O)C1CCCN(S(=O)(=O)c2cccc3cccnc23)C1 (configuration not stated) | ? | 0 | 0 | 0 | 0 | ?
COc1ccccc1C(C[N+](=O)[O-])c1c[nH]c2ccccc12 (configuration not stated) | ? | ? | ? | 15µM | ? | ?
Cc1c(C(=O)NCc2ccc3c(c2)OCO3)cnn1-c1ncc2c(n1)-c1ccccc1CC2 | 0 | - | - | - | - | 0[9.04 µM]
CC(C)Oc1cccc(C(=O)C2CCCN(C(=O)c3cncs3)C2)c1 (configuration not stated) | 0 | 0 | 0 | 0 | 0 | ?
CC1CCc2c(sc3nc(CN4CCOCC4)nc(Sc4ccccc4)c23)C1 (configuration not stated) | 21µM | 0 | 8.2µM | 0 | 0 | ?
CCOC(=O)CC(=O)CSc1nc2ccccc2c(=O)n1CCc1ccc(S(N)(=O)=O)cc1 | ? | 0 | 0 | - | - | ?
Cc1cc(C)cc(NC(=O)C(=O)NCC(c2ccc3c(c2)OCO3)N2CCOCC2)c1 (configuration not stated) | 0 | - | - | - | - | 0
CC(=O)c1cccc(NC(=O)c2ccc3c(c2)CCCC3)c1 | ? | 0 | ? | 0 | 0 | ?
O=C(C[n+]1ccccc1)NNc1ccccc1 | 0 | 6.51µM | 0 | 2.59µM | 4.61µM | 0
Cc1nnc(NC(=O)CSc2nc3c([nH]c4ccccc43)c(=O)n2-c2ccc(Cl)cc2)s1 | ? | 0 | 0 | - | - | ?
COc1ccc(NC(=O)C(c2ccccc2)n2c(=O)c(-c3cc4ccccc4[nH]3)nc3ccccc32)cc1 (configuration not stated) | 16µM | 0 | 0 | ? | ? | 16µM
